From PubChem BioAssay (Tox21)
Results filed as inconclusive are left out. Where a call stands in place of a potency, no number is given. A number with no mark means an inactive call. The source made the active and inactive calls. The call rests on the fitted dose curve.

assay: qHTS assay to identify small molecule agonists of the AP-1 signaling pathway - cell viability counter screen (AID 1159525); settings: ME-180 (cervical carcinoma) AP-1-bla cells viability, ATP luminescence, 5 h; series mostly up to 76.8 µM; viability change, negative = cytotoxic: at the top concentration; further: nearly all actives have a fitted effect of over 55% in size
From the text: National Center for Advancing Translational Sciences [NCATS]
NIH Chemical Genomics Center [NCGC]
U.S. Environmental Protection Agency [EPA]
National Institutes of Environmental Health Sciences [NIEHS]
National Toxicology Program [NTP]
U.S. Food and Drug Administration [FDA]
Activator protein-1 (AP-1), a transcription factor, plays an important role in tumor genesis by regulating genes involved in cell proliferation, differentiation, apoptosis, and angiogenesis. AP-1 activity is induced by a complex network of signaling pathways that involves extracellular signals, such as growth factors. The AP-1 protein complex formed from c-Fos and c-Jun binding to the AP-1 response element results in transcriptional activation of genes containing such elements within their promoter.
Low molecular weight molecules have been discovered and developed to modulate various components of these signaling pathways, for example, MAP kinase inhibitors. However, many points of pathway modulation remain untested due to the lack of chemical probes making this signaling locus of general interest.
Using a beta-lactamase reporter-gene under control of the AP-1 response element, a cell-based assay [CellSensor(TM) AP-1-bla ME-180 developed by Invitrogen Corp.] was used to measure EGF-induced signaling. The Tox21 10K library compounds were measured for their ability to positively modulate the action of EC50 EGF on reporter gene activity. Compounds were screened in a 15-pt titration series in 1536-well format. The cytotoxicity of the Tox21 compound library against this cell line was tested in parallel by measuring the intra cellular ATP content in the same wells.
Tox21 Assay Protocol Summary:
2500 cells/5uL in Opti-MEM medium containing 0.5% dialyzed FBS, 0.1 mM NEAA, 1 mM sodium pyruvate and 10 mM HEPES was dispensed into 1536-well black wall/clear bottom plates using a Multidrop dispenser and cells were cultured at 37 degrees Celsius overnight. Next day 23 nL of compounds dissolved in DMSO, positive controls or DMSO were delivered to each well using a pin tool. The plates were incubated at 37 degrees Celsius for 5 hours. 1 uL of LiveBLAzerTM B/G FRET substrate (Solution A+B+C+D) was added to each well using a Flying Reagent Dispenser. After incubated at room temperature for 2.5 hours the plates were measured on an EnVision plate reader at Excitation 405nm, Emission1=460nm and Emission 2=530nm. The %Activity was determined from the ratio of 460nm/530nm.
After the plates were read for Beta-Lactamase assay on Envision; 3 ul Cell Titer Glo (Promega) was added to measure the cytotoxicity and the plates were then incubated at RT in dark for 30 min. The luminescence was read on ViewLux (Perkin Elmer, Shelton, CT) using 6 sec exposure. ViewLux data was expressed as relative luminescence units.
For primary data analysis, raw plate reads for each titration point were first normalized relative to […] EGF control (100%) and DMSO only wells (basal, 0%).
For primary data analysis for viability assay, raw plate reads for each titration point were first normalized Tetra n-octyl ammonium bromide control (-100%) and DMSO (control, 100%).
Potency means the concentration at half of the fitted maximal effect.

Compound	Potency	viability change, negative = cytotoxic
C=CCc1ccc2c(c1)OCO2	inactive	
CCC(C)(C)c1ccc(O)cc1	inactive	
Cc1c(COC(=O)[C@@H]2[C@H](/C=C(\Cl)C(F)(F)F)C2(C)C)cccc1-c1ccccc1	inactive	
O=C(O)CC[N+](=O)[O-]	inactive	
O=[N+]([O-])c1c(Cl)c(Cl)c(Cl)c(Cl)c1Cl	inactive	
O=[N+]([O-])c1ccc(O)c([N+](=O)[O-])c1		13.7%
Cc1cc(Cl)ccc1OCCCC(=O)O	inactive	
COc1ccc(C=O)cc1	inactive	
Oc1ccc(-c2ccccc2)cc1	inactive	
CCC(=O)O[C@H]1CC[C@H]2[C@@H]3CCC4=CC(=O)CC[C@]4(C)[C@H]3CC[C@]12C		3.75% [at 35.3 µM]
O=C(NC(=O)c1c(F)cccc1F)Nc1ccc(Cl)cc1	inactive	
N#Cc1cc(Br)c(O)c(Br)c1	inactive	
c1ccc(-c2cccc(-c3ccccc3)c2)cc1	inactive	
Cc1cccc(N)c1N	inactive	
C[C@]12CCC(=O)C[C@@H]1CC[C@@H]1[C@@H]2CC[C@]2(C)[C@@H](O)CC[C@@H]12	inactive	
CCC(C)c1cc([N+](=O)[O-])cc([N+](=O)[O-])c1O (stereo not given)	inactive	
C=C(C)[C@H]1Cc2c(ccc3c2O[C@@H]2COc4cc(OC)c(OC)cc4[C@@H]2C3=O)O1	inactive	
CNC(=O)N(C)c1nnc(C(C)(C)C)s1	inactive	
CN(C)C(=O)Nc1ccc(Cl)cc1	inactive	
CCN(CC)N=O	inactive	

Compound	Potency	viability change, negative = cytotoxic
CC(C)=CC1C(C(=O)OCc2coc(Cc3ccccc3)c2)C1(C)C (stereo not given)	inactive	
C=C(C)C(=O)OCC1CO1 (stereo not given)		-11.2%
CCCCN(CCCC)N=O	inactive	
O=P(O)(O)CCCl	inactive	
CC(O)CCO (stereo not given)	inactive	
CCCCCCOC(=O)c1ccccc1C(=O)OCCCCCC	inactive	
Cc1ccc2c(c1N)C(=O)c1ccccc1C2=O	inactive	
C=CC(=O)OCCO		3.12%
CCCCCCCCC(=O)NCc1ccc(O)c(OC)c1	inactive	
O=C(Nc1ccc(Br)cc1)c1cc(Br)cc(Br)c1O		-4.17%
O=[N+]([O-])c1cccc2ccccc12	inactive	
CCOc1cc(C=O)ccc1O	inactive	
COC(=O)c1sccc1S(=O)(=O)NC(=O)Nc1nc(C)nc(OC)n1	inactive	
CC1(C)C(C=C(Cl)Cl)C1C(=O)OC(C#N)c1cccc(Oc2ccccc2)c1 (stereo not given)	inactive	
Oc1cc(Cl)ccc1Oc1ccc(Cl)cc1Cl	15.8 µM (active)	
CCC(CC)Nc1c([N+](=O)[O-])cc(C)c(C)c1[N+](=O)[O-]	inactive	
CCCCC(CC)COC(=O)c1ccc(C(=O)OCC(CC)CCCC)c(C(=O)OCC(CC)CCCC)c1 (stereo not given)	inactive	
CCCCNC(=O)n1c(NC(=O)OC)nc2ccccc21		0.353%
CCCCCCCCCCCOC(=O)c1ccccc1C(=O)OCCCCCCCCCCC		-8.15%
O=S(=O)(Oc1ccc(Cl)cc1)c1ccc(Cl)cc1	inactive	
